According to paper PMC11006913:

Each sequence was assayed against SHOX (Homo sapiens, UniProt O15266 103-189) (assay: PBM; 200 nM protein, PBS). Conditions: dsDNA, one strand shown.
Sequence of SHOX (Homo sapiens, UniProt O15266 103-189) (O15266 103-189): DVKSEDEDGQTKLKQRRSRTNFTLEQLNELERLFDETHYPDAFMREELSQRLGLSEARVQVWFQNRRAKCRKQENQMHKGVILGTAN
CCGAAGCG was tested, and the binding signal was 7.16 upbm affinity estimate (log intensity, higher = more binding, comparable within an allelic series). With CAACCAGC the binding signal was 7.2 upbm affinity estimate (log intensity, higher = more binding, comparable within an allelic series). AATTAGGC was tested, and the binding signal was 11.6 upbm affinity estimate (log intensity, higher = more binding, comparable within an allelic series). In the case of CTCCGCCA, the binding signal was 7.21 upbm affinity estimate (log intensity, higher = more binding, comparable within an allelic series). In the case of CGGCCTGA, the binding signal was 7.33 upbm affinity estimate (log intensity, higher = more binding, comparable within an allelic series). TCGCGCGA was tested, and the binding signal was 7.38 upbm affinity estimate (log intensity, higher = more binding, comparable within an allelic series). With CTCTCCTC the binding signal was 7.22 upbm affinity estimate (log intensity, higher = more binding, comparable within an allelic series). In the case of CGGGGCCA, the binding signal was 6.97 upbm affinity estimate (log intensity, higher = more binding, comparable within an allelic series). In the case of CCAGTTTA, the binding signal was 8.2 upbm affinity estimate (log intensity, higher = more binding, comparable within an allelic series). CCCCTTCC was tested, and the binding signal was 7.19 upbm affinity estimate (log intensity, higher = more binding, comparable within an allelic series). CCCAGCGC was tested, and the binding signal was 7.21 upbm affinity estimate (log intensity, higher = more binding, comparable within an allelic series). With CCTGGGGC the binding signal was 7.08 upbm affinity estimate (log intensity, higher = more binding, comparable within an allelic series). For CCCGGGGC, the binding signal was 7.23 upbm affinity estimate (log intensity, higher = more binding, comparable within an allelic series). With CCCCGAAC the binding signal was 7.23 upbm affinity estimate (log intensity, higher = more binding, comparable within an allelic series). With AGTTTATG the binding signal was 8.25 upbm affinity estimate (log intensity, higher = more binding, comparable within an allelic series). For TATTAGGA, the binding signal was 10.1 upbm affinity estimate (log intensity, higher = more binding, comparable within an allelic series). CCGCGCCA was tested, and the binding signal was 7.12 upbm affinity estimate (log intensity, higher = more binding, comparable within an allelic series). GCCTATTA was tested, and the binding signal was 10.8 upbm affinity estimate (log intensity, higher = more binding, comparable within an allelic series). With ACCTGAGG the binding signal was 7.18 upbm affinity estimate (log intensity, higher = more binding, comparable within an allelic series). With GGACGTCC the binding signal was 7.52 upbm affinity estimate (log intensity, higher = more binding, comparable within an allelic series). In the case of CCGTGGCC, the binding signal was 7.18 upbm affinity estimate (log intensity, higher = more binding, comparable within an allelic series). CTGAGGCA was tested, and the binding signal was 7.29 upbm affinity estimate (log intensity, higher = more binding, comparable within an allelic series). With CTCCGAAC the binding signal was 7.18 upbm affinity estimate (log intensity, higher = more binding, comparable within an allelic series). ACCCGGAC was tested, and the binding signal was 7.09 upbm affinity estimate (log intensity, higher = more binding, comparable within an allelic series). In the case of ACCCGCCC, the binding signal was 7.27 upbm affinity estimate (log intensity, higher = more binding, comparable within an allelic series). In the case of ATATTAAA, the binding signal was 9.92 upbm affinity estimate (log intensity, higher = more binding, comparable within an allelic series). In the case of AAGGCTCC, the binding signal was 7.08 upbm affinity estimate (log intensity, higher = more binding, comparable within an allelic series). In the case of GGCCCAGA, the binding signal was 7.17 upbm affinity estimate (log intensity, higher = more binding, comparable within an allelic series). In the case of CCAAACGG, the binding signal was 7.11 upbm affinity estimate (log intensity, higher = more binding, comparable within an allelic series). CAGCCGCG was tested, and the binding signal was 7.08 upbm affinity estimate (log intensity, higher = more binding, comparable within an allelic series). GCCGGGGA was tested, and the binding signal was 7.02 upbm affinity estimate (log intensity, higher = more binding, comparable within an allelic series). In the case of GGCTGGCA, the binding signal was 7.2 upbm affinity estimate (log intensity, higher = more binding, comparable within an allelic series). With GGCCAGAC the binding signal was 7.3 upbm affinity estimate (log intensity, higher = more binding, comparable within an allelic series). In the case of AGCCGCCG, the binding signal was 7.12 upbm affinity estimate (log intensity, higher = more binding, comparable within an allelic series). CCCAGCGA was tested, and the binding signal was 7.15 upbm affinity estimate (log intensity, higher = more binding, comparable within an allelic series). CAATCTTC was tested, and the binding signal was 7.99 upbm affinity estimate (log intensity, higher = more binding, comparable within an allelic series). In the case of GCATGGCC, the binding signal was 7.2 upbm affinity estimate (log intensity, higher = more binding, comparable within an allelic series). For AGCCACCG, the binding signal was 7.07 upbm affinity estimate (log intensity, higher = more binding, comparable within an allelic series). In the case of AGGGCAGC, the binding signal was 6.98 upbm affinity estimate (log intensity, higher = more binding, comparable within an allelic series). With CCGGGAAA the binding signal was 7.25 upbm affinity estimate (log intensity, higher = more binding, comparable within an allelic series).

What follows are sequences tested against ALX3 (Homo sapiens, UniProt O95076 139-225, N203Q) (assay: PBM; 200 nM protein, PBS). Conditions: dsDNA, one strand shown.
Sequence of ALX3 (O95076 139-225 N203Q): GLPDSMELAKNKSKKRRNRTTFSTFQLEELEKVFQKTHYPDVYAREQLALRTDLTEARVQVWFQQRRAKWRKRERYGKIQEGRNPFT
CCTGGGGC was tested, and the binding signal was 7.67 upbm affinity estimate (log intensity, higher = more binding, comparable within an allelic series). With GGACGTCC the binding signal was 7.88 upbm affinity estimate (log intensity, higher = more binding, comparable within an allelic series). In the case of ATATTAAA, the binding signal was 8.59 upbm affinity estimate (log intensity, higher = more binding, comparable within an allelic series). With CAGCCGCG the binding signal was 7.74 upbm affinity estimate (log intensity, higher = more binding, comparable within an allelic series).

The sequences below were run against HOXD13 (Homo sapiens, UniProt P35453 263-343, T313R) (assay: PBM; 200 nM protein, PBS). Conditions: dsDNA, one strand shown.
Sequence of HOXD13 (P35453 263-343 T313R): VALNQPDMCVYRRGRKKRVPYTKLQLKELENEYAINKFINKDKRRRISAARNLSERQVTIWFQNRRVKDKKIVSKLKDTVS
In the case of CCCAGCGC, the binding signal was 9.41 upbm affinity estimate (log intensity, higher = more binding, comparable within an allelic series). In the case of AGTTTATG, the binding signal was 10.7 upbm affinity estimate (log intensity, higher = more binding, comparable within an allelic series). In the case of ATATTAAA, the binding signal was 10.7 upbm affinity estimate (log intensity, higher = more binding, comparable within an allelic series). For AGCCGCCG, the binding signal was 9.48 upbm affinity estimate (log intensity, higher = more binding, comparable within an allelic series). For AGCCACCG, the binding signal was 9.53 upbm affinity estimate (log intensity, higher = more binding, comparable within an allelic series). In the case of AGGGCAGC, the binding signal was 9.54 upbm affinity estimate (log intensity, higher = more binding, comparable within an allelic series).

These sequences were tested against SHOX (Homo sapiens, UniProt O15266 103-189, R173C) (assay: PBM; 200 nM protein, PBS). Conditions: dsDNA, one strand shown.
Sequence of SHOX (Homo sapiens, UniProt O15266 103-189, R173C) (O15266 103-189 R173C): as the sequence (O15266 103-189) above, with R71C counted along it
In the case of CCGAAGCG, the binding signal was 7.24 upbm affinity estimate (log intensity, higher = more binding, comparable within an allelic series). With CAACCAGC the binding signal was 7.18 upbm affinity estimate (log intensity, higher = more binding, comparable within an allelic series). In the case of AATTAGGC, the binding signal was 9.07 upbm affinity estimate (log intensity, higher = more binding, comparable within an allelic series). With CTCCGCCA the binding signal was 7.21 upbm affinity estimate (log intensity, higher = more binding, comparable within an allelic series). With CGGCCTGA the binding signal was 7.17 upbm affinity estimate (log intensity, higher = more binding, comparable within an allelic series). With TCGCGCGA the binding signal was 7.28 upbm affinity estimate (log intensity, higher = more binding, comparable within an allelic series). For CTCTCCTC, the binding signal was 7.21 upbm affinity estimate (log intensity, higher = more binding, comparable within an allelic series). CGGGGCCA was tested, and the binding signal was 7.1 upbm affinity estimate (log intensity, higher = more binding, comparable within an allelic series). In the case of CCAGTTTA, the binding signal was 7.55 upbm affinity estimate (log intensity, higher = more binding, comparable within an allelic series). For CCCCTTCC, the binding signal was 7.03 upbm affinity estimate (log intensity, higher = more binding, comparable within an allelic series). In the case of CCCAGCGC, the binding signal was 7.13 upbm affinity estimate (log intensity, higher = more binding, comparable within an allelic series). With CCTGGGGC the binding signal was 7.09 upbm affinity estimate (log intensity, higher = more binding, comparable within an allelic series). In the case of CCCGGGGC, the binding signal was 7.07 upbm affinity estimate (log intensity, higher = more binding, comparable within an allelic series). For CCCCGAAC, the binding signal was 7.26 upbm affinity estimate (log intensity, higher = more binding, comparable within an allelic series). CCGCGCCA was tested, and the binding signal was 7.11 upbm affinity estimate (log intensity, higher = more binding, comparable within an allelic series). In the case of GCCTATTA, the binding signal was 8.45 upbm affinity estimate (log intensity, higher = more binding, comparable within an allelic series). ACCTGAGG was tested, and the binding signal was 7.27 upbm affinity estimate (log intensity, higher = more binding, comparable within an allelic series). GGACGTCC was tested, and the binding signal was 7.3 upbm affinity estimate (log intensity, higher = more binding, comparable within an allelic series). For CCGTGGCC, the binding signal was 7.22 upbm affinity estimate (log intensity, higher = more binding, comparable within an allelic series). CTGAGGCA was tested, and the binding signal was 7.31 upbm affinity estimate (log intensity, higher = more binding, comparable within an allelic series). CTCCGAAC was tested, and the binding signal was 7.23 upbm affinity estimate (log intensity, higher = more binding, comparable within an allelic series). With ACCCGGAC the binding signal was 7.17 upbm affinity estimate (log intensity, higher = more binding, comparable within an allelic series). With ACCCGCCC the binding signal was 7.22 upbm affinity estimate (log intensity, higher = more binding, comparable within an allelic series). In the case of AAGGCTCC, the binding signal was 7.1 upbm affinity estimate (log intensity, higher = more binding, comparable within an allelic series). With GGCCCAGA the binding signal was 7.12 upbm affinity estimate (log intensity, higher = more binding, comparable within an allelic series). In the case of CCAAACGG, the binding signal was 7.21 upbm affinity estimate (log intensity, higher = more binding, comparable within an allelic series). CAGCCGCG was tested, and the binding signal was 7.07 upbm affinity estimate (log intensity, higher = more binding, comparable within an allelic series). GCCGGGGA was tested, and the binding signal was 7.11 upbm affinity estimate (log intensity, higher = more binding, comparable within an allelic series). For GGCTGGCA, the binding signal was 7.13 upbm affinity estimate (log intensity, higher = more binding, comparable within an allelic series). GGCCAGAC was tested, and the binding signal was 7.26 upbm affinity estimate (log intensity, higher = more binding, comparable within an allelic series). With AGCCGCCG the binding signal was 7.19 upbm affinity estimate (log intensity, higher = more binding, comparable within an allelic series). In the case of CCCAGCGA, the binding signal was 7.2 upbm affinity estimate (log intensity, higher = more binding, comparable within an allelic series). CAATCTTC was tested, and the binding signal was 7.51 upbm affinity estimate (log intensity, higher = more binding, comparable within an allelic series). In the case of GCATGGCC, the binding signal was 7.2 upbm affinity estimate (log intensity, higher = more binding, comparable within an allelic series). For AGCCACCG, the binding signal was 7.05 upbm affinity estimate (log intensity, higher = more binding, comparable within an allelic series). In the case of AGGGCAGC, the binding signal was 7.18 upbm affinity estimate (log intensity, higher = more binding, comparable within an allelic series). With CCGGGAAA the binding signal was 7.26 upbm affinity estimate (log intensity, higher = more binding, comparable within an allelic series).
